Screens (PubChem BioAssay)
p53null 32C kill = qHTS Screen for Compounds that Selectively Target Cancer Cells with p53 Mutations: Cytotoxicity of p53 Null Cells at the Permissive Temperature; H1299-neo p53 null cells, ATP luminescence, 24 h, 32C; Potency, µM (highest dose often 46.1 µM), for inactives: at the top dose activity change, negative = cytotoxicity, most hits filed as cytotoxic; hit rate 0.62% among 55,000;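 further: 0% = DMSO only and -100% = full killing by 100 µM tamoxifen; nearly all actives have a fitted effect of over 55% in size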
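Luminescent ATP readout gave cell viability of p53-null H1299-neo cells after a 24 h compound exposure at the permissive 32C. Titrations ran up to 46 uM, and AC50s were fitted with the standard Hill equation.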
S16 viability = Cell viability qHTS assay in S16 Pmp22-F2sN cells; S16 Pmp22-F2sN Schwann cells viability, CellTiter-Glo, 24 h; Potency, µM (doses to about 57.5 µM), inactives show at the top dose activity change, negative = cytotoxicity, most hits filed as cytotoxic; hit rate 0.48% among 43,000; further: nearly all actives have a fitted effect of over 65% in size
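Seed 500-1,000 S16 Pmp22-F2sN cells per well in phenol-red-free DMEM with 10% heat-inactivated FBS; pin-add 23 nL compound; incubate 24 h at 37C; add CellTiter-Glo, wait 15 min protected from light; read luminescence.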
PMP22 txn = Cell-based coincidence reporter assay to measure PMP22 gene transcription in S16 Pmp22-F2sN cells - Primary screen. hit rate 2% among 43,000. AID 1508649, 2021. Potency, µM (doses to about 57.5 µM), for inactives: at the highest dose activity change, negative = inhibition, most hits filed as inhibitors. S16 Pmp22-F2sN Schwann cells (luciferase reporters placed in the Pmp22 gene), FLuc/NLuc coincidence luminescence, 24 h; active means clear falling dose curves in both reporters; inconclusive means both reporters move, but less clearly or upward; inactive means either reporter flat; the % is the NLuc reporter signal
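Transcriptional readout in edited S16(c9) cells: two luciferases reported from the Pmp22 locus, measured in turn after 24 h compound incubation.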
mTORC1 inh = Acumen qHTS Assay for Inhibitors of the mTORC1 Signaling Pathway in MEF (Tsc2-/-, p53-/-) Cells: Sytravon | hit rate 0.78% among 44,000 | Tsc2-/- p53-/- MEF, phospho-rpS6 immunofluorescence/PI, 24 h | Potency, µM (series often up to 38.3 µM), for inactives: at the top dose activity change, negative = inhibition, most hits filed as inhibitors;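 further: plate controls were DMSO for no effect and rapamycin for full effect; nearly all actives have a fitted effect of over 50% in size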
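Tsc2-/-, p53-/- mouse embryonic fibroblasts (empty-vector line) exposed to compound 24 hrs at 37 C, fixed, immunostained for phospho-rpS6 and counterstained with propidium iodide. Acumen laser scanning gives % positive cells from Alexa 488/PI ratio, thresholded using 7.5 nM rapamycin; PI count gives viability.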
OvCa metastasis = Primary qHTS assay for Inhibitors of ovarian cancer metastasis using an organotypic tumor microenvironment (TME) model; SKOV3ip1-GFP adhesion/invasion on 3D omental model, fluorescence; Potency, µM (highest dose often 45.8 µM), for inactives: top-dose activity change, negative = inhibition, usual class: inhibitors; hit rate 0.1% among 46,000;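 further: plate controls were DMSO wells for no effect and tomatine positive control wells for full effect; nearly all actives have a fitted effect of over 65% in size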
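Adhesion/invasion was scored as fixed GFP-labeled SKOV3ip1 cell counts (488/509 nm), normalized to DMSO and tomatine controls. Cancer cells in serum-free medium, with four compound doses (0.36-46 umol/L), sat 2 hr at RT then 16 hr at 37 C on a 48 hr fibroblast/mesothelial/ECM culture.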
p53null 39C tox = qHTS Screen for Compounds that Selectively Target Cancer Cells with p53 Mutations: Cytotoxicity of p53 Null Cells at the Nonpermissive Temperature. H1299 p53-null (neo) cells, 39C, ATPlite viability, 24 h. Potency, µM (titrated, usually from 46.1 µM), inactives show top-dose activity, negative = cell killing, actives largely listed as cytotoxic. hit rate 0.97% among 55,000. AID 904, 2007;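 further: 0% = DMSO only and -100% = full killing by 100 µM tamoxifen; nearly all actives have a fitted effect of over 50% in size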
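Concentration-response (up to 46 uM) was run for 24 h at the nonpermissive 39C on H1299-p53A138V or H1299-neo cells. ATP content was measured with ATPlite luminescence. AC50 values were Hill-modeled after normalizing between DMSO and 100 uM tamoxifen killing.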
Active calls of the source: *; i = inactive; ? = inconclusive; . = no result shown; [ ] = dose if it differs, or a comment. This is a sample that favours compounds with a hit; in the whole collection about 3.1% have one here. Unless noted, the call rests on the fitted dose curve; in most records, active means well fitted curve in the direction sought with a large enough effect; inconclusive means small, poorly fitted or top-dose-only effect, or another doubt; inactive means no such curve, though single readings can be large; an effect the other way counts as inactive or inconclusive. Unless noted, on the % scale 0 is the no-effect control and ±100 the full control effect; potency means the concentration at half of the fitted maximal effect.

SMILES	p53null 32C kill	S16 viability	PMP22 txn	mTORC1 inh	OvCa metastasis	p53null 39C tox
CC[C@H](C)n1cc(C)c2c(C(=O)NCc3c(C)cc(C)[nH]c3=O)cc(-c3ccc(N4CCNCC4)nc3)cc21	.	.	.	.	-19%	.
COc1cccc(C(=O)CC2(O)C(=O)N(Cc3ccccc3)c3ccccc32)c1 (configuration not stated)	-3%	?	?	15µM*	-20%	4%
COc1ccc(/C=C/C(=O)Nc2ccc3nc(N4CCCCC4)cc(C)c3c2)cc1OC	-7%	?	?	?	?	-3%
Cc1cc(C)c(S(=O)(=O)N2CCN(Cc3nc4ccc(C)cc4o3)CC2)c(C)c1	15%	-11%	?	32%	-21%	3%
Cc1cc(Nc2cccc(C(F)(F)F)c2)nc2ccc(NC(=O)c3cccnc3)cc12	28µM*	?	?	?	11µM*	?
Cc1cccc(C(=O)Nc2ccc3nc(SCCOc4ccccc4)sc3c2)c1	-10%	19%	?	0%	i	-1%
CCOc1ccc(NC(=O)CSc2oc(-c3ccc(C)cc3)nc2S(=O)(=O)c2ccc(C)cc2)cc1	13µM*	22µM*	?	0%	-1%	13µM*
COc1ccccc1Cn1cc(C(=O)c2ccc(Cl)cc2)c(=O)c2cc3c(cc21)OCCO3	-6%	1%	?	-7%	0%	-20%
CN(C)C(=O)c1ccc(S(=O)(=O)c2ccc(NC(=O)[C@@](C)(O)C(F)(F)F)c(Cl)c2)cc1	.	.	.	.	-12%	.
Cc1cc(=O)[nH]c2nnc(SCC(=O)Nc3cc(C(F)(F)F)ccc3Cl)n12	-15%	-12%	?	0%	i	?
C=CCc1c(C)nc2nc(SCC(=O)Nc3ccc(C)c(C)c3)nn2c1C	-6%	?	?	10µM*	-23%	-4%
O=C(Nc1ccc2oc(-c3ccc(Br)cc3)nc2c1)c1cc2ccccc2o1	2%	12%	-24%	0%	2%	-5%
CN(C)C(=O)[C@H](O)[C@H](Cc1ccccc1)NC(=O)c1cc2cc(Cl)ccc2[nH]1	.	.	.	.	10%	.
CCc1ccc(C(=O)c2cnc3ccc(F)cc3c2S(=O)(=O)c2ccccc2)cc1	26%	-30%	?	12µM*	-10%	78%
COc1cc(Cl)c(NS(=O)(=O)c2ccc(-c3cnc(C4CC4)o3)cc2)c(OC)c1	-5%	1.3µM*	3µM*	-29%	6%	?
CCN(CC)CCCCNc1nc2cc(Cl)c(Cl)cc2nc1-c1ccc(-c2cccs2)s1	.	.	.	.	-13%	.
COc1ccc2cc(-c3nc4ccc(C(=O)O)cc4[nH]3)c(=O)oc2c1	1.6µM*	-3%	-1%	-1%	1%	-2%
COc1ccc(N2CCN(C(=O)c3ccc4c(=O)n(CCc5ccc(OC)c(OC)c5)c(=O)[nH]c4c3)CC2)cc1	0%	?	13µM*	-6%	-11%	11%
CC(C)Cn1c(/C=C/c2ccc(F)cc2)nc2ccccc21	11µM*	?	?	-20%	-14%	7.9µM*
Cc1ccc(NC(=O)c2cc(-c3ccc(Br)s3)nc3ccccc23)cc1F	-12%	32µM*	?	-9%	-2%	-21%
COc1ccc(-n2ncc3c(NC(C)(C)CO)ncnc32)cc1	13µM*	9%	15%	6%	i	?
CC[C@H](CC[C@@H](C)[C@H]1CC[C@H]2[C@@H]3CC=C4C[C@@H](O)CC[C@]4(C)[C@@H]3CC[C@]12C)C(C)C	.	.	.	.	-10%	.
c1cc(N[C@@H]2CCNC2)nc(-c2cnc3ccc(-c4cn[nH]c4)cn23)c1	.	.	.	.	3%	.
C[C@H](CCC(=O)O)[C@H]1CC[C@H]2[C@H]3[C@@H](CC[C@]12C)[C@@]1(C)CC[C@@H](O)C[C@H]1C[C@@H]3O	.	.	.	.	1%	.
CC1=C(C(=O)Nc2ccc(C)cc2C)C(c2cc(Br)ccc2F)n2ncc(C(=O)Nc3ccc(C)cc3)c2N1 (configuration not stated)	-15%	?	?	2.9µM*	i	?
SMILES	p53null 32C kill	S16 viability	PMP22 txn	mTORC1 inh	OvCa metastasis	p53null 39C tox
Cc1cc(C)c(S(=O)(=O)NCC(c2ccco2)S(=O)(=O)c2ccccc2)c(C)c1 (configuration not stated)	15%	-10%	-26%	-5%	-14%	29%
CCCN(CCC)CC(O)Cn1cc(/C=C/C(=O)c2ccc(C)cc2)c2ccccc21 (configuration not stated)	?	?	?	-10%	?	?
COc1ccccc1CNC(=O)CCCn1c(=O)c2cccn2c2ccccc21	0%	-4%	?	18µM*	12%	-16%
CC1CCN(CCNC(=O)c2ccc(Cn3c(SCc4ccccc4)nc4cccnc43)cc2)CC1	?	?	-5%	-6%	i	13µM*
Cc1ccc(CNC(=O)c2c[nH]n3c(=O)c(Cc4ccc(Cl)cc4)c(C)nc23)cc1	?	-12%	-24%	-19%	i	?
CCOc1ccccc1NS(=O)(=O)c1ccc2oc(=O)c3ncn(C)c3c2c1	-18%	.	.	-1%	?	20µM*
COC(=O)[C@H](CCCN=C(N)N)NS(=O)(=O)c1ccc(C)cc1	.	.	.	.	-4%	.
CCOc1ccc(-c2nc3c(C#N)c[nH]n3c2NC2CCCCC2)cc1	8%	-23%	?	2%	1%	7%
Cc1cc(-c2nc3ncccc3o2)ccc1N	11µM*	.	.	.	.	?
Cc1ccc(C(C)C)c(OCC(=O)Nc2cc(-c3nc4ccccc4[nH]3)ccc2C)c1	?	?	?	13µM*	-15%	7.9µM*
COc1cccc(-c2oc3ccc(C)cc3c(=O)c2O)c1	?	-26%	?	?	-5%	22µM*
CCOc1ccc(S(=O)(=O)NCC(c2cccs2)S(=O)(=O)c2ccc(C)cc2)cc1 (configuration not stated)	19%	?	?	?	?	14%
